About 27,000 (9.3%) of roughly 290,000 compounds were called active. Shown is part of a subset that was picked to be rich in actives. Values without a mark were called inactive. No stated cut-off is given here; in the data, active means inhibition mostly above about 28% (no sharp cut-off); inactive means mostly below about 43%.
Assay: A qHTS for Small Molecule Inhibitors of Shiga Toxin; further: 0% is about no effect
Conditions: Vero cells, Shiga toxin protein synthesis inhibition reporter; at 38.7 µM, active compounds read high

Row | SMILES | inhibition
1 | O=C(NCCCn1ccnc1)/C(=C\c1ccccc1F)NC(=O)c1ccccc1 | -7.27%
2 | COc1ccc(Nc2ncnc3ccc(Br)cc23)c(OC)c1 | 57.7% (active)
3 | CCCCNC(=O)c1cn(CC)c2cc(N3CCN(C(=O)c4ccco4)CC3)c(F)cc2c1=O | -7.36%
4 | COC(=O)c1ccc(Sc2ccc(F)cc2)c(N)c1 | 64.7% (active)
5 | COc1ccc(C(=O)NC(=S)NC2CCCCC2)cc1 | 91.2% (active)
6 | Brc1cccc(-c2nnc3n2CCC3)c1 | -4.22%
7 | O=C(c1ccc(F)cc1)N1CCC(n2nnc3ccccc32)CC1 | 111% (active)
8 | CS(=O)(=O)c1ccc2nc(NC(=O)C3C4C=CC(C4)C3C(=O)O)sc2c1 (stereo unspecified) | 14.8%
9 | CC1(C(=O)NCCc2c[nH]c3ccccc23)C=CC2(CCCCC2)N1C(=O)c1ccccc1 (stereo unspecified) | 14.3%
10 | COC(=O)c1cccc(N(CC(=O)NCC2CCCO2)C(=O)CCC(=O)Nc2cc(C)on2)c1 (stereo unspecified) | -11.3%
11 | Cc1ccc(SCCC(=O)NC(C(C)C)C(C)C)cc1 | -4.72%
12 | O=C(c1cc2ccccc2s1)N1CCN(c2ccccn2)CC1 | 9.52%
13 | O=S(=O)(Nc1cccc(Oc2ccc(Cl)cc2)n1)c1ccc(F)cc1 | 1.95%
14 | COc1ccc(C)cc1N(CC(=O)NC(C)c1ccccc1)S(C)(=O)=O (stereo unspecified) | -6.92%
15 | CCC(C(=O)NCCC(C)C)N(Cc1ccccc1Cl)C(=O)c1snc(C(N)=O)c1N (stereo unspecified) | -5.11%
16 | CC1CC(C)CN(CCOc2cccc3ccccc23)C1 (stereo unspecified) | -12.3%
17 | CNC(=O)COC(=O)c1cc(-c2ccc(OC)cc2)nc2ccccc12 | 54.5% (active)
18 | CSCc1ccc(C(=O)Nc2cc(C)cc(C)c2)cc1 | 39% (active)
19 | CCc1c(C)sc(NC(=O)/C=C/c2ccc3c(c2)OCO3)c1C(=O)OC | -7.04%
20 | Cc1cc(C)cc(NC(=O)CSc2ccccc2)c1 | 29.4%
21 | Cn1c(S(=O)(=O)O)nc2ccccc21 | -9%
22 | Oc1ccc(CN2CCN(c3ncccn3)CC2)cc1 | -3.72%
23 | Cc1cc(N=Nc2ccc3ccccc3c2)ccc1O | 107% (active)
24 | O=C(Cn1nc(C(=O)O)c2ccccc2c1=O)Nc1ccc(F)cc1 | -3.59%

Row | SMILES | inhibition
25 | COc1ccc(/C=C/C(=O)Nc2ccc3c(c2)OCCO3)cc1OC | 35.4%
26 | COc1ccc(NC(=S)N2CCCC(CO)C2)c(OC)c1 (stereo unspecified) | -3.35%
27 | CCCNC(=O)NCc1ccc(N2CCCC2=O)cc1 | -8.65%
28 | CN1c2ccc([N+](=O)[O-])cc2C(C)(C)C12C=Cc1cc(C(=O)O)ccc1O2 (stereo unspecified) | 6.92%
29 | CC(c1ccco1)N(C(=O)Nc1ccccc1)C1CCCCC1 (stereo unspecified) | 71.5%
30 | C/C(=N/NC(=O)c1ccncc1)c1ccc2c(c1)OCO2 | 1.65%
31 | Cc1c(C=O)c2ccccc2n1CCOc1ccccc1 | 31.9%
32 | COC(=O)c1ccccc1NC(=O)Cc1ccccc1OC | 0.83%
33 | O=[N+]([O-])c1cc(Br)c(O)c(/C=N/Nc2nc3ccccc3s2)c1 | 30.3%
34 | CC(=O)NCCC(=O)Nc1cc(S(=O)(=O)N2CCCCC2)ccc1Oc1cccc(C)c1 | -10.6%
35 | Nc1nonc1-n1nnc(C(=O)N/N=C\c2ccncc2)c1CN1CCCCC1 | -10.8%
36 | C/C(=N\NC(=O)c1ccoc1C)c1ccccc1O | 104% (active)
37 | COc1cc(CNCc2ccc3c(c2)OCO3)c([N+](=O)[O-])cc1OC | 16.9%
38 | COc1ccc(CNc2c(CO)cnc3c2cnn3C)cc1 | -11.4%
39 | CC1(C)CC(=O)C/C(=N\NC(=O)c2cccs2)C1 | 18.8%
40 | Cc1ccc(/C=N/NC(=O)CSc2ccccn2)o1 | 17.6%
41 | CC(C(=O)NC1CCCCC1)N1C(=O)c2cccc3cccc1c23 (stereo unspecified) | -6.55%
42 | O=c1c2cc(-c3ccccc3)sc2nc2n1N=C(c1cccs1)CS2 | 100% (active)
43 | COCCCNS(=O)(=O)c1cccc(S(=O)(=O)c2cccc(S(=O)(=O)NCCCOC)c2)c1 | -4.92%
44 | O=C(Cn1cnc2c(cnn2-c2ccc(F)cc2)c1=O)NCCc1ccccc1 | -0.429%
45 | CN1CCN(C(=O)c2ccccc2NC(=O)COc2ccccc2Cl)CC1 | 30.2% (active)
46 | CCc1nn(CC(=O)N2CCN(CC)CC2)c(=O)c2cccn12 | -0.821%
47 | COc1ccc(CCNC(=O)C(=O)NCC2OCCN2S(=O)(=O)c2ccc(F)cc2)cc1OC (stereo unspecified) | 2.97%
48 | COc1ccc(-n2nc(C(=O)NCC(=O)N3CCC(C(N)=O)CC3)c3ccccc3c2=O)cc1OC | -12.3%

Row | SMILES | inhibition
49 | CSc1nc2ccc(NC(=O)c3c(F)cccc3F)cc2s1 | 90.3% (active)
50 | CCc1nonc1NC(=O)c1oc2ccc(Cl)cc2c1C | 1.67%
51 | O=C(Nc1ccc(F)cc1)c1ccc(S(=O)(=O)NCc2cccnc2)cc1 | 27.5%
52 | CS(=O)(=O)N1CCc2cc(C(=O)Nc3ccccc3Br)ccc21 | 50.7% (active)
53 | CCOc1ccc(C(=O)Nc2cc(OC)ccc2OC)cc1 | 25.5%
54 | Cc1ccc(-n2c(C)cc(/C=N\NC(=O)CC(=O)NC(C)C)c2C)cc1 | 21.4%
55 | COc1cccc(C(C(=O)NC2CCCC2)N(C(=O)c2ccco2)c2cccc(C(C)=O)c2)c1OC (stereo unspecified) | -12.2%
56 | Cc1ccc(C(=O)c2c(NC(=O)c3ccncc3)sc3c2CCCC3)cc1 | -0.844%
57 | CN(C)c1nc(-c2cccnc2)nc(-c2ccc(Cl)cc2)c1C#N | -6.6%
58 | Cc1nc2cc(NC(=O)NC3CC3)ccc2n1C | 27.2%
59 | CCS(=O)(=O)Nc1ccc(C(=O)NCCSc2ccccc2)cc1 | 79.2% (active)
60 | Cc1nn(C(=O)c2ccoc2C)c(N)c1-c1ccccc1 | 131% (active)
61 | COc1ccc(C(=O)Nc2nncs2)c(OC)c1 | 62.3% (active)
62 | O=C(NCc1ccccc1)C(=O)NCC1OCCN1S(=O)(=O)c1ccc(Br)cc1 (stereo unspecified) | 3.85%
63 | CCCS(=O)(=O)Nc1ccc(-c2cn3c(n2)SCC3)cc1 | 27.3%
64 | Cc1cccc(CSc2ccc(-c3cccs3)nn2)c1 | 36.9% (active)
65 | COc1ccc(C(=O)Nc2ccc(C(=O)NCC3CCCO3)cc2)c(OC)c1OC (stereo unspecified) | -2.17%
66 | COc1cc(CN2CCCN(C)CC2)c([N+](=O)[O-])cc1OC | -4.36%
67 | O=C(COC(=O)CCC(=O)c1cccs1)NCc1ccco1 | -12.8%
68 | FC(F)(F)c1cnc(Oc2ccccc2-c2nnc(-c3ccc(Cl)cc3)o2)c(Cl)c1 | 5.98%
69 | O=C(NC(=S)Nc1ncccn1)c1ccccc1Br | 9.32%
70 | Cc1ccc(/C=N/NC(=O)Cn2nc(C)c(Br)c2C)o1 | -6.63%
71 | Cc1cccc(NC(=O)c2nnn(-c3cccc(C(F)(F)F)c3)c2N)c1 | 31.4%
72 | COc1ccc(N2CCN(C(=O)CN3C(=O)COc4ccccc43)CC2)cc1 | 23.1%

Row | SMILES | inhibition
73 | COc1cccc(CNC(=O)CCC2CCCN(C(=O)c3ccc(F)c(Cl)c3)C2)c1 (stereo unspecified) | 0.606%
74 | COCc1c(C(=O)N/N=C(\C)c2ccncc2)nnn1-c1nonc1N | -3.05%
75 | COc1cc(CC(=O)N2CCC(n3nccc3NC(=O)C3CC3)CC2)cc(OC)c1OC | -10.9%
76 | CCC(C(=O)OC)n1cnc2c(oc3ccccc32)c1=O (stereo unspecified) | 27.3%
77 | Cc1ccc(NC(=S)Nc2ncccc2C)c(C)c1 | 54.2% (active)
78 | O=C(Nc1ccc2oc(-c3ccccc3F)nc2c1)c1ccco1 | 85.3% (active)
79 | COC(=O)c1sccc1NS(=O)(=O)c1ccc(F)cc1F | 11.9%
80 | O=C(COC(=O)c1ccc(O)cc1)Nc1nccs1 | 28%
81 | O=C(CC1C(=O)NCCN1CC(c1ccccc1)c1ccccc1)NCC1CCOCC1 (stereo unspecified) | 16.2%
82 | Cc1cccc(-c2c(NC(=O)c3ccco3)oc3ccc(Cl)cc3c2=O)c1 | 20.5%
83 | CCOc1ccc(S(=O)(=O)Nc2ccc(OC)nc2)cc1 | 33.9%
84 | COc1ccc(C(=O)Nc2ccc(CN3CCOCC3)cc2)cc1 | 80.4% (active)
85 | CN1C/C(=C/c2cccs2)C(=O)/C(=C\c2cccs2)C1 | 66.1%
86 | Cc1nc2sccn2c(=O)c1S(=O)(=O)NCCc1ccccc1 | -9.77%
87 | COc1ccc(/C=C(\NC(=O)c2ccccc2)C(=O)NCCN2CCOCC2)cc1OC | 1.37%
88 | COc1ccc(OC)c(NC(=O)c2ccc3c(c2)CCN3S(C)(=O)=O)c1 | -5.31%
89 | CCCSc1nc2sc3c(c2c(=O)n1-c1ccc(OC)cc1)CCN(C)C3 | -19%
90 | S=C(Nc1ccc(Br)cc1Cl)N1CCC2(CC1)OCCO2 | 76.2% (active)
91 | Cc1ccccc1N1CCN(CC(=O)NCc2ccc(Cl)cc2)CC1 | -5.06%
92 | COc1ccc(NC(=O)CCS(=O)(=O)c2cc3c(cc2Cl)NC(=O)CO3)cc1OC | -4.27%
93 | Cc1ccccc1NC(=O)NCC1CCN(Cc2cccc(Cl)c2)CC1 | -1.26%
94 | Cc1ccc(-c2cn3cc(C)ccc3n2)cc1 | -49.3%
95 | Cc1cccc(NC(=O)/C=C/c2ccc3c(c2)OCO3)n1 | 70.2% (active)
96 | COc1ccc(C(CC(=O)c2ccccc2)S(=O)(=O)c2ccccc2)cc1 (stereo unspecified) | 26.9% (active)

From PubChem BioAssay AID2315 (National Center for Advancing Translational Sciences (NCATS), 2010)
